Source: the supplement of paper PMC6555819

Assays:
Experiment in all cases: PBM binding z-score (relative to random genomic background probes); higher = stronger binding; sequences stand for … in GC…GCGATTGACAGCGTAGAATGAAGG
[1] = tested on: FXR:RXRa (NR concentration 270 nM, RXRa partner concentration 90 nM)
Summary of the method: (§1)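 Binding buffer was PBS pH 7.4 with 2% milk, 0.02% Triton X-100, 1 mM DTT, 0.2 mg/mL BSA and 0.4 mg/ml salmon testes DNA. In it, ligand-free nuclear receptor dimers were incubated 1 h on custom Agilent 4×180K protein-binding microarrays carrying double-stranded probes. Antibodies against each partner (one per run) detected binding, and z-scores were calculated against random background probes after regression normalization of scanned fluorescence.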

[2] = tested on: LXRa:RXRa (NR concentration 270 nM, RXRa partner concentration 90 nM)
Summary of the method: as §1

[3] = tested on: LXRa homodimer (NR concentration 270 nM)
Summary of the method: as §1

[4] = tested on: LXRb:RXRa (NR concentration 270 nM, RXRa partner concentration 90 nM)
Summary of the method: as §1

[5] = tested on: LXRb homodimer (NR concentration 270 nM)
Summary of the method: as §1

[6] = tested on: PPARa:RXRa (NR concentration 270 nM, RXRa partner concentration 90 nM)
Summary of the method: as §1

[7] = tested on: PPARg:RXRa (NR concentration 180 nM, RXRa partner concentration 90 nM)
Summary of the method: as §1

[8] = tested on: PPARg:RXRa 270nM:90nM, anti-RXR (NR concentration 270 nM, RXRa partner concentration 90 nM)
Summary of the method: as §1

[9] = tested on: PPARg:RXRa 30nM:10nM, anti-RXR (NR concentration 30 nM, RXRa partner concentration 10 nM)
Summary of the method: as §1

[10] = tested on: PPARg:RXRa 90nM:30nM, anti-RXR (NR concentration 90 nM, RXRa partner concentration 30 nM)
Summary of the method: as §1

[11] = tested on: PPARg:RXRa DBDmut IVT, anti-RXR (DBD mutation: RXRa K156A/R161A, NR concentration 270 nM, RXRa partner concentration 90 nM)
Summary of the method: as §1

[12] = tested on: PPARg:RXRa IVT, anti-PPARg (NR concentration 270 nM, RXRa partner concentration 90 nM)
Summary of the method: as §1

[13] = tested on: PPARg DBDmut:RXRa IVT, anti-PPARg (DBD mutation: PPARg1 K132A/R137A, NR concentration 270 nM, RXRa partner concentration 90 nM)
Summary of the method: as §1

[14] = tested on: PPARg DBDmut IVT, anti-PPARg (DBD mutation: PPARg1 K132A/R137A, NR concentration 270 nM)
Summary of the method: as §1

[15] = tested on: PPARg homodimer (NR concentration 180 nM)
Summary of the method: as §1

[16] = tested on: PXR:RXRa (NR concentration 270 nM, RXRa partner concentration 90 nM)
Summary of the method: as §1

[17] = tested on: PXR homodimer (NR concentration 270 nM)
Summary of the method: as §1

[18] = tested on: RARa:RXR (NR concentration 270 nM, RXRa partner concentration 90 nM)
Summary of the method: as §1

[19] = tested on: RARa homodimer (NR concentration 270 nM)
Summary of the method: as §1

[20] = tested on: RARb:RXRa (NR concentration 270 nM, RXRa partner concentration 90 nM)
Summary of the method: as §1

Sequence | PBM binding z-score [1] | PBM binding z-score [2] | PBM binding z-score [3] | PBM binding z-score [4] | PBM binding z-score [5] | PBM binding z-score [6] | PBM binding z-score [7] | PBM binding z-score [8] | PBM binding z-score [9] | PBM binding z-score [10] | PBM binding z-score [11] | PBM binding z-score [12] | PBM binding z-score [13] | PBM binding z-score [14] | PBM binding z-score [15] | PBM binding z-score [16] | PBM binding z-score [17] | PBM binding z-score [18] | PBM binding z-score [19] | PBM binding z-score [20]
CTACGAAGGTGAACAAGGTCGTTGATTACTATTC | 1.63 | 1.54 | 0.18 | 1.91 | -0.34 | 2.66 | 0.958 | 1.03 | -0.0387 | 0.552 | 2.27 | 2.28 | 0.435 | 0.389 | 0.63 | 2.98 | 1.39 | 2.46 | 0.451 | 2.33
ACAGACAGGTGATGAAGGTAGCTCAGGCTATCAT | -0.0912 | -0.299 | -0.372 | -0.485 | -0.548 | -0.377 | 0.539 | -0.247 | -0.307 | 0.0803 | 0.00476 | -0.161 | -0.42 | -0.376 | -1.11 | -0.38 | 0.0281 | -0.246 | 0.11 | 0.0595
TCTTGGAGATCAACAGGAGGTTAAGAAAGATCGA | 0.373 | 1.25 | -0.0581 | 0.942 | -0.782 | 1.44 | 0.02 | 1.23 | 2.38 | 1.62 | 0.986 | 0.364 | 0.0727 | 0.526 | -0.163 | 1.09 | -0.208 | 1.41 | -0.417 | 0.374
CCTAATGGGCCATTCAGAGGTCATTGATCATATG | 2.75 | 4.67 | 6.94 | 4.05 | 1.04 | 3.68 | 1.37 | 2.27 | 0.458 | 1.54 | 2.5 | 2.39 | 0.168 | 0.266 | 2.02 | 4.59 | 1.84 | 4.39 | 0.847 | 3.27
CCTAGCAGGCCAGGGTCAGTCAAGCATTTCGCTT | 0.838 | 0.841 | -0.832 | 1.08 | -1.29 | 1.85 | -0.277 | 0.376 | -0.624 | -0.0858 | -0.0042 | 0.156 | -1.41 | -1.98 | 0.086 | 1.04 | -0.793 | 1.69 | -0.695 | 2.09
CCTATTTGGTCAAGGTCACACACGCTATAGGTAC | 4.34 | 4.04 | 2.64 | 4.09 | 1.47 | 4.33 | 3.07 | 3.58 | 1.55 | 2.5 | 2.33 | 3.67 | 1.27 | 1.25 | 3.05 | 4.1 | 2.06 | 4.39 | 2.51 | 4.3
CCTACTGGGCCACGAATGGTCATTGATTCAGTGA | -0.465 | -0.465 | -0.579 | -0.606 | -1.07 | 0.398 | 1.18 | 1.19 | -0.142 | 0.398 | 5.35 | 5.07 | -0.0715 | 0.085 | 0.236 | -0.684 | -0.838 | -0.385 | -0.616 | 0.436
CCGACTGGGGCAGCAAGGTTACCATACCATCCGG | -0.0165 | -0.101 | -0.322 | -0.094 | -0.744 | 0.883 | 0.917 | 0.659 | -0.509 | 0.147 | 1.54 | 2.54 | -0.529 | -1.62 | 0.27 | 0.264 | -0.339 | 0.662 | -0.434 | 1.39
TGAATGAGGTTATATGATCAGGGAACGTTGCAAA | 1.85 | 1.48 | -0.0351 | 1.25 | 0.134 | 2.97 | 1.44 | 1.76 | 1.05 | 1.45 | 1.01 | 1.63 | 0.22 | 0.825 | 0.489 | 1.04 | 0.00293 | 1.77 | 0.606 | 1.26
CTACCAAGGTGAACAAGCTCGTTGATTACTATTC | 0.329 | 0.121 | -0.188 | 0.479 | -0.421 | 0.984 | 0.332 | 0.345 | -0.0799 | 0.167 | 2.56 | 2.23 | 0.852 | 0.253 | 0.000283 | -0.0454 | -0.0254 | 0.251 | 0.281 | 1.41
GCATATAGGTAATACAAGGTGACAGTCCGATTGT | 0.924 | 1.5 | 0.00702 | 0.333 | -0.21 | 1.16 | 1.5 | 1.19 | 0.699 | 0.902 | 4.45 | 3.54 | 1.4 | 0.834 | 0.847 | 0.242 | 0.189 | 1.36 | 0.735 | 0.42
CAGCCTAGGTCAGGGCCAGTTTAGGAGGAACGTT | 2.04 | 1.26 | -0.426 | 0.837 | -1.02 | 2.13 | 0.55 | 0.962 | -0.489 | 0.124 | 1.5 | 1.79 | -1.02 | -1.5 | 0.437 | 1.03 | -0.16 | 1.32 | -0.133 | 3.41
CCGTCTGGGGCAGAAAGGTTACCATACCATCCGG | 0.119 | 0.206 | -0.115 | 0.58 | -1.19 | 1.64 | 0.9 | 1.95 | 0.171 | 0.988 | 0.505 | 0.764 | -1.18 | -1.86 | 0.553 | 0.821 | -0.115 | 1.51 | -0.0366 | 1.54
